Assay [1] is described as follows: BSK_LPS_PGE2: BioMAP Diversity Plus: LPS Assay for Prostaglandin E2 (PGE2) Biomarker Activity (AID 2283082).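 As to AC50: secreted prostaglandin E2 measured by ELISA in LPS-stimulated co-culture.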 As to conditions: primary human HUVEC with PBMC; actives raise or lower the signal. In a few lines:
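LPS-activated HUVEC/PBMC co-culture; cmpd dosed, 24 h; PGE2 by ELISA; bidirectional fit vs DMSO; SRB (0.1%, TCA-fixed, 560 nm) in parallel plates for overt cytotox.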

Read-out in assay [2]: Macrophage colony-stimulating factor (MCSF), CSF1 (gene 1435)
Nature of the assay: BSK_LPS_MCSF: BioMAP Diversity Plus: LPS Assay for Macrophage colony-stimulating factor (MCSF) Biomarker Activity (AID 2283083). As to conditions: primary human HUVEC with PBMC; actives raise or lower the signal. In a few lines:
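Bidirectional fit versus DMSO of ELISA-measured M-CSF in co-cultured human umbilical vein endothelial cells and PBMC, sampled 24 h after dosing.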

Read-out in assay [3]: Tissue Factor, F3 (gene 2152)
The experiment in a line: BSK_LPS_TissueFactor: BioMAP Diversity Plus: LPS Assay for Tissue Factor Biomarker Activity (AID 2283084). As to conditions: primary human HUVEC with PBMC; actives raise or lower the signal. In a few lines:
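Read-out: CD142 ELISA, 24 h. System: LPS-driven human endothelial/PBMC co-culture. Analysis: up- or down-signal fitted against DMSO.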

Read-out in assay [4]: Tumor necrosis factor (Homo sapiens) (UniProt P01375)
The experiment in a line: BSK_LPS_TNFa: BioMAP Diversity Plus: LPS Assay for Tumour Necrosis Factor alpha (TNFa) Biomarker Activity (AID 2283085). Conditions: primary human HUVEC with PBMC; actives raise or lower the signal. The gist of the method:
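Read-out is ELISA of TNFa in primary human endothelial cell–PBMC co-cultures at 24 h after compound. Activity in either direction was fitted against DMSO.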

Read-out in assay [5]: Vascular cell adhesion molecule 1 (VCAM1), VCAM1 (gene 7412)
The experiment in a line: BSK_LPS_VCAM1: BioMAP Diversity Plus: LPS Assay for Vascular cell adhesion molecule 1 (VCAM1) Biomarker Activity (AID 2283086). As to conditions: primary human HUVEC with PBMC; actives raise or lower the signal. In a few lines:
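HUVEC + PBMC co-culture, LPS system; compound 24 h; VCAM-1 by ELISA; bidirectional fit vs DMSO control; parallel SRB (0.1%, TCA-fixed, 560 nm) for cytotoxicity.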

Read-out in assay [6]: CD40, CD40 (gene 958)
Nature of the assay: BSK_SAg_CD40: BioMAP Diversity Plus: SAg Assay for CD40 Biomarker Activity (AID 2283088). Conditions: primary human HUVEC with PBMC; actives raise or lower the signal. The gist of the method: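 Endpoint derived by fitting increases or decreases versus DMSO controls. CD40 is detected by fluorescence ELISA in a human vascular co-culture of endothelium and PBMC at 24 h.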

Read-out in assay [7]: CD69, CD69 (gene 969)
Nature of the assay: BSK_SAg_CD69: BioMAP Diversity Plus: SAg Assay for CD69 Biomarker Activity (AID 2283089).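 As to AC50: cell surface CD69 protein quantified by ELISA with fluorescence detection.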 As to conditions: primary human HUVEC with PBMC; actives raise or lower the signal. The gist of the method:
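ELISA, fluorescence read-out: CD69 on human umbilical vein endothelial cell + PBMC co-culture, 24 h post-dosing. Gain or loss of signal fitted bidirectionally against DMSO baseline.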

Read-out in assay [8]: Monocyte Chemoattractant Protein-1 (MCP1), CCL2 (gene 6347)
Nature of the assay: BSK_SAg_MCP1: BioMAP Diversity Plus: SAg Assay for Monocyte Chemoattractant Protein-1 (MCP1) Biomarker Activity (AID 2283090). Conditions: primary human HUVEC with PBMC; actives raise or lower the signal. In a few lines: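 MCP-1 levels in the endothelial–PBMC SAg co-culture were quantified by ELISA at 24 h post-dosing; both increases and decreases versus DMSO scored. Cytotoxicity monitored by SRB total protein in parallel cultures.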

Read-out in assay [9]: E-selectin (Homo sapiens) (UniProt P16581)
Nature of the assay: BSK_SAg_Eselectin: BioMAP Diversity Plus: SAg Assay for Eselectin Biomarker Activity (AID 2283091). Conditions: primary human HUVEC with PBMC; actives raise or lower the signal. In a few lines: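 Endpoint values derive from bidirectional fitting relative to DMSO, using ELISA-measured E-selectin in a human vascular co-culture (umbilical vein endothelium plus PBMC) sampled 24 h after dosing.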

Read-out in assay [10]: Monokine induced gamma interferon (MIG), CXCL9 (gene 4283)
The experiment in a line: BSK_SAg_MIG: BioMAP Diversity Plus: SAg Assay for Monokine induced gamma interferon (MIG) Biomarker Activity (AID 2283092). Conditions: primary human HUVEC with PBMC; actives raise or lower the signal. In a few lines: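 ELISA readout of MIG/CXCL9; primary human umbilical vein endothelial cells co-cultured with peripheral blood mononuclear cells; 24 h post-dose; gain/loss fit vs DMSO baseline.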

The nature of assay [11]: BSK_SAg_PBMCCytotoxicity: PBMC Cytotoxicity Assessment in the BioMAP Diversity Plus: SAg Assay (AID 2283093).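 Also: PBMC viability measured as Alamar Blue reduction fluorescence at 546/580 nm; fitted both ways against DMSO so a hit may be loss or gain of signal.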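 As to AC50: PBMC superantigen activated with SEB plus TSST-1 one hour after compound addition.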 Conditions: primary human HUVEC with PBMC. In a few lines: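 Compound added to 75,000 PBMC/well for 1 h; SEB and TSST-1 then added at 20 ng/mL final each; 90 h incubation; Alamar Blue 6 h; read 546/580 nm ex/em. Activity fitted bidirectionally relative to DMSO baseline.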

Read-out in assay [12]: Interleukin-8 (IL8), CXCL8 (gene 3576)
The experiment in a line: BSK_SAg_IL8: BioMAP Diversity Plus: SAg Assay for Interleukin-8 (IL8) Biomarker Activity (AID 2283094). Conditions: primary human HUVEC with PBMC; actives raise or lower the signal. In a few lines:
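ELISA read-out of IL-8 in a primary human vascular co-culture (umbilical vein endothelium plus PBMC), taken 24 h after compound addition. Values derive from bidirectional fits against DMSO negative controls.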

Assay [13] can be described thus: BSK_SAg_Proliferation: Cell Proliferation Assessment in the BioMAP Diversity Plus: SAg Assay (AID 2283095).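 Also: relative cell number as total protein by SRB absorbance in sub-confluent culture.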 As to conditions: primary human HUVEC with PBMC. In a few lines:
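Cells (endothelium plus PBMC, human primary) were dosed with chemical, cultured 96 h, fixed in 10% TCA and stained with 0.1% SRB. Absorbance at 560 nm gave relative protein, fitted bidirectionally relative to DMSO.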

Assay [14] in a line: BSK_SAg_SRB: Viability Assessment in the BioMAP Diversity Plus: SAg Assay (AID 2283096).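 Also: cells read one day after compound addition; hits may be either gain or loss of signal compared with DMSO.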 As to conditions: primary human HUVEC with PBMC. In a few lines: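 Total protein by sulforhodamine B staining, 24 h after dosing, in HUVEC–PBMC co-culture; DMSO-referenced bidirectional fitting.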
Assay [15] concerns the target human CYP2B6, CYP2B6 (gene 1555) (UniProt P20813). Nature of the assay: NVS_ADME_hCYP2B6: NovaScreen (NVS) CYP450-related Enzyme Activity (ADME) Assay for human CYP2B6 (AID 2283101; active = hit-call score of the fitted dose curve at least 0.9, where 1 is the maximum). The gist of the method: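 Fluorescence-based enzyme activity of recombinant human CYP2B6, measured 1 h post-dose against acetonitrile vehicle baseline. Screened at a single concentration of 10 uM in duplicate before concentration-response follow-up.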

In assay [16] the target is human CYP1A1, CYP1A1 (gene 1543) (UniProt P04798). The experiment in a line: NVS_ADME_hCYP1A1: NovaScreen (NVS) CYP450-related Enzyme Activity (ADME) Assay for human CYP1A1 (AID 2283100; active = hit-call score of the fitted dose curve at least 0.9, where 1 is the maximum). In a few lines: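 Inhibition of recombinant CYP1A1 turnover was assessed fluorometrically in a biochemical format 1 h after compound exposure. Testing began at 10 uM in duplicate and progressed to concentration series reaching 20 uM, with on-plate positive and negative controls.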
Sequence of human CYP1A1, CYP1A1 (gene 1543) (P04798 whole entry, looked up): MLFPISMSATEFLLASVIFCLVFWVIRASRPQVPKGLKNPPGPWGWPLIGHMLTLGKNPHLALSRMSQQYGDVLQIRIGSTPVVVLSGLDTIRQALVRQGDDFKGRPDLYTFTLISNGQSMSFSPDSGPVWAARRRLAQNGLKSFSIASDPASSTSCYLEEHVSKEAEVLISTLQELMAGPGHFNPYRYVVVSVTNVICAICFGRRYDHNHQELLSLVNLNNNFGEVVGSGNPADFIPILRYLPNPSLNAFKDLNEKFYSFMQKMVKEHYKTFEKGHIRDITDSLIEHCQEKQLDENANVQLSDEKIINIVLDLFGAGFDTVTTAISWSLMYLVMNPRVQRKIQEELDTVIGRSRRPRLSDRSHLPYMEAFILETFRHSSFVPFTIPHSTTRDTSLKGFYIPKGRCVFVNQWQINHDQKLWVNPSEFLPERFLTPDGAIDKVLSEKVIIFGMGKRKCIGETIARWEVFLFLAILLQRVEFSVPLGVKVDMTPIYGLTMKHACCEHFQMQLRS

The target in assay [17] is human CYP2D6, CYP2D6 (gene 1565) (UniProt P10635). The experiment in a line: NVS_ADME_hCYP2D6: NovaScreen (NVS) CYP450-related Enzyme Activity (ADME) Assay for human CYP2D6 (AID 2283107; active = hit-call score of the fitted dose curve at least 0.9, where 1 is the maximum). The gist of the method: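 Biochemical fluorescence assay, insect-cell-derived enzyme. Read at 1 h; inhibition taken from loss of signal against acetonitrile. Screened at 10 uM in duplicate, with concentration series for actives.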
Sequence of human CYP2D6, CYP2D6 (gene 1565) (P10635 whole entry, looked up): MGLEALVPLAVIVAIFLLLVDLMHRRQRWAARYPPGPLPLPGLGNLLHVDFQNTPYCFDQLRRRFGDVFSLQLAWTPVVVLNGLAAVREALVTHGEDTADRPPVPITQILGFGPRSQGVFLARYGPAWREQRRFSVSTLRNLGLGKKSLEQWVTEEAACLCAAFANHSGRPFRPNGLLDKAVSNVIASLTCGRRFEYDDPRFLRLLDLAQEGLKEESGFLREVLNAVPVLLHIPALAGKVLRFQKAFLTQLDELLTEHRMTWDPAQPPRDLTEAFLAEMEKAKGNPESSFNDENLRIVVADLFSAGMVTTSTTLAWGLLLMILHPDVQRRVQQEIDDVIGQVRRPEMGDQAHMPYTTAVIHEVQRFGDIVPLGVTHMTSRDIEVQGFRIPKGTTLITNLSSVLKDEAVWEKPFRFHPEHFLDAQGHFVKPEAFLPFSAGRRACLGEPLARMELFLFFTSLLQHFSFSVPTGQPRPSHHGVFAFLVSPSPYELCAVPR

Assay [18] deals with human CYP2A6, CYP2A6 (gene 1548) (UniProt P11509). Nature of the assay: NVS_ADME_hCYP2A6: NovaScreen (NVS) CYP450-related Enzyme Activity (ADME) Assay for human CYP2A6 (AID 2283099; active = hit-call score of the fitted dose curve at least 0.9, where 1 is the maximum). The gist of the method:
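Loss of fluorescence signal relative to acetonitrile vehicle reported CYP2A6 inhibition in a cell-free system using insect-cell-derived enzyme. Readings were taken at 0.5 h; top concentration in follow-up dose series was 20 uM.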

Inconclusive results are not listed. Activity calls are given as the source filed them. The calls were made as follows, unless noted: active = hit-call score of the fitted dose curve at least 0.9, where 1 is the maximum; inactive = score below 0.9.

A word on the AC50: it is the concentration at which the activity in the assay is half-maximal.

Sequence of E-selectin (Homo sapiens) (P16581 whole entry, looked up): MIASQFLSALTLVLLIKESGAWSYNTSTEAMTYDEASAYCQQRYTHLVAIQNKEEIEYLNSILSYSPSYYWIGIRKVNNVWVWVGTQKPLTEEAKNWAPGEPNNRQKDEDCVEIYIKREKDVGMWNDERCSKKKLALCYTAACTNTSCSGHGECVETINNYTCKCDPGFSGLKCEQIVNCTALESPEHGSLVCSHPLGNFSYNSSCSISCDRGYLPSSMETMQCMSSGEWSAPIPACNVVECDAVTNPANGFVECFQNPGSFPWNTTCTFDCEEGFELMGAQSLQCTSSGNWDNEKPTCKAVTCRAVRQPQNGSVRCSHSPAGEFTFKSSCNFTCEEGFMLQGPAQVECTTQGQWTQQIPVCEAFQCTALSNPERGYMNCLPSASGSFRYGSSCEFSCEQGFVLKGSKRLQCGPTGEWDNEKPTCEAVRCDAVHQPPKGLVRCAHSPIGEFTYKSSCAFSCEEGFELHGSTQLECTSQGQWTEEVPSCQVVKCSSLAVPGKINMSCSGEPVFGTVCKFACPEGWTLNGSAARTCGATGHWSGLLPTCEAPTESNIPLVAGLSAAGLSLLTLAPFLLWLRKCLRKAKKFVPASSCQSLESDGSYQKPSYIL
Sequence of Tumor necrosis factor (Homo sapiens) (P01375 whole entry, looked up): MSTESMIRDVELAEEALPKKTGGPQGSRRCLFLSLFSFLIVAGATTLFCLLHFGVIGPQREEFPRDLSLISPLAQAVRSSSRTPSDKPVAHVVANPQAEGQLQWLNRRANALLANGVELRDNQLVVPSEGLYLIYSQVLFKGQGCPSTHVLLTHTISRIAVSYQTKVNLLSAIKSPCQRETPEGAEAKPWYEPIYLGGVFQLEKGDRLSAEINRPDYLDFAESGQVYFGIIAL
Sequence of human CYP2A6, CYP2A6 (gene 1548) (P11509 whole entry, looked up): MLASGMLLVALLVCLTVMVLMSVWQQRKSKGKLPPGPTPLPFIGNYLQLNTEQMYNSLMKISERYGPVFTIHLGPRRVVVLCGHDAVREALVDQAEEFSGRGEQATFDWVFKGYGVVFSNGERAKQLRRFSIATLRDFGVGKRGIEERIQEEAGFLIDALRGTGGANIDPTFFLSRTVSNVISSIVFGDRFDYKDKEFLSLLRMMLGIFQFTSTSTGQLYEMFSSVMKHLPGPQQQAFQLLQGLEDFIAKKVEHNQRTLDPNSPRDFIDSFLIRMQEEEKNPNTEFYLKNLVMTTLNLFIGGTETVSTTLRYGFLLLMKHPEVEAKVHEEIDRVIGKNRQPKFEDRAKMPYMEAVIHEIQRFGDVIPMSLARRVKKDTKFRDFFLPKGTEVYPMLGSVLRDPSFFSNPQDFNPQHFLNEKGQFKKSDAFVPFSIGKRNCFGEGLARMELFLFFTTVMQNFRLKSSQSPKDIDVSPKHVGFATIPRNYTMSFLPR
Sequence of human CYP2B6, CYP2B6 (gene 1555) (P20813 whole entry, looked up): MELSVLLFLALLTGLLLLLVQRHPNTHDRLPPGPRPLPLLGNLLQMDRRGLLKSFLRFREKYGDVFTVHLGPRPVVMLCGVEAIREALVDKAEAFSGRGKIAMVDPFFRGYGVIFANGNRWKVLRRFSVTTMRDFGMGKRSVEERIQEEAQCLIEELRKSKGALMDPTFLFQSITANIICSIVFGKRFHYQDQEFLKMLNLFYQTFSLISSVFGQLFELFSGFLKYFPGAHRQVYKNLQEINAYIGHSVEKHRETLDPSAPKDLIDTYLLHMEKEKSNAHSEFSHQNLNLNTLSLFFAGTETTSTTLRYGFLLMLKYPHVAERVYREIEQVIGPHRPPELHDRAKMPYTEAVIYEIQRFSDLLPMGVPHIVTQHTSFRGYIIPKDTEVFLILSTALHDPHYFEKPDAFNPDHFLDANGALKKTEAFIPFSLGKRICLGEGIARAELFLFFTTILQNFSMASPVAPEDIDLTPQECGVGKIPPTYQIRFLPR

As for `c1ccc2ccccc2c1`, the outcome in assay [1], in assay [2], in [3], in [4], in [5] and in assay [6] was inactive. Besides, the outcome in [7], in assay [8], in [9], in [10], in assay [11] and in assay [12] was inactive. In addition, the result in [13] and in assay [14] was inactive.
In the case of `O=c1c(-c2ccc(O)cc2)coc2cc(O)cc(O)c12`, the half-maximal activity concentration (AC50) was 10 µM (active) in assay [1]; 14.8 µM (active) in assay [2]; 13.2 µM (active) in assay [3]; 15.8 µM (active) in assay [4]; 13.9 µM (active) in assay [5]; 25.6 µM (active) in assay [6]. The AC50 was 20 µM (active) in [7]; 18.7 µM (active) in assay [8]; 24.9 µM (active) in [9]; 20 µM (active) in [12]; 15.6 µM (active) in [13]; 20 µM (active) in [14]. Further, in assay [15], the compound was called inactive.
As to `Cc1oc2c(NC(=O)c3c(Cl)cccc3Cl)cccc2c1C(C)(C)O`, the half-maximal activity concentration (AC50) is 21.1 µM (active) in assay [1]; 4.5 µM (active) in [3]; 20.9 µM (active) in assay [6]; 19.2 µM (active) in assay [7]; 7.57 µM (active) in assay [8]; 7.6 µM (active) in assay [9]. The AC50 was 20.6 µM (active) in [13] and 2.39 µM (active) in assay [16]. Further, the outcome in assay [2], in [4], in assay [5], in assay [10] and in [12] was inactive.
In the case of `O=C1c2ccccc2C(=O)N1CCc1noc(-c2ccc(CN3CCCCCC3)s2)n1`, the result in assay [1], in assay [2], in [3], in assay [4], in assay [5] and in [6] was inactive. For the same compound, the outcome in [7], in assay [8], in [12], in [13] and in assay [14] was inactive. Besides, the AC50 in assay [9] was 16.9 µM (active); in [16], 4.62 µM (active); in assay [17], 6.57 µM (active).
Turning to `Oc1ccccc1`, the result in assay [1], in assay [2], in [3], in assay [4], in assay [5] and in assay [6] was inactive. Besides, the result in assay [7], in [8], in assay [9], in assay [10], in assay [12] and in assay [13] was inactive. Also, the result in assay [14] and in assay [18] was inactive.
For `Cc1cc(F)ccc1-c1cc(N2CC[C@@H](O)[C@H]2CO)ncc1N(C)C(=O)C(C)(C)c1cc(C(F)(F)F)cc(C(F)(F)F)c1`, the result in assay [1] was inactive. Besides, the concentration at half-maximal activity (AC50) in assay [2] is 10.8 µM (active); in assay [3], 12.9 µM (active); in assay [4], 10.7 µM (active); in assay [5], 11.2 µM (active); in assay [6], 9.9 µM (active); in assay [7] it was 10.5 µM (active). The half-maximal activity concentration (AC50) in assay [8] was 10.3 µM (active); in assay [9], 10.2 µM (active); in assay [10] it was 13.1 µM (active); in [11] it was 7.85 µM (active); in [12], 7.96 µM (active); in assay [13] it was 5.7 µM (active). In assay [14], the AC50 was 10.8 µM (active).

For the origin of these results see PubChem BioAssay (EPA / NIEHS).
